Measured values: ChEMBL document CHEMBL1961873, “Compounds: GSK PKIS; Assays: Nanosyn kinase panel” (2012)

Legend:
[1] = biological target: T1, Inhibitor of nuclear factor kappa-B kinase subunit epsilon (Homo sapiens) (UniProt Q14164); conditions: at 1 µM;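 also: reported values are averaged percent inhibition figures against human IKKε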
T1 sequence (whole entry): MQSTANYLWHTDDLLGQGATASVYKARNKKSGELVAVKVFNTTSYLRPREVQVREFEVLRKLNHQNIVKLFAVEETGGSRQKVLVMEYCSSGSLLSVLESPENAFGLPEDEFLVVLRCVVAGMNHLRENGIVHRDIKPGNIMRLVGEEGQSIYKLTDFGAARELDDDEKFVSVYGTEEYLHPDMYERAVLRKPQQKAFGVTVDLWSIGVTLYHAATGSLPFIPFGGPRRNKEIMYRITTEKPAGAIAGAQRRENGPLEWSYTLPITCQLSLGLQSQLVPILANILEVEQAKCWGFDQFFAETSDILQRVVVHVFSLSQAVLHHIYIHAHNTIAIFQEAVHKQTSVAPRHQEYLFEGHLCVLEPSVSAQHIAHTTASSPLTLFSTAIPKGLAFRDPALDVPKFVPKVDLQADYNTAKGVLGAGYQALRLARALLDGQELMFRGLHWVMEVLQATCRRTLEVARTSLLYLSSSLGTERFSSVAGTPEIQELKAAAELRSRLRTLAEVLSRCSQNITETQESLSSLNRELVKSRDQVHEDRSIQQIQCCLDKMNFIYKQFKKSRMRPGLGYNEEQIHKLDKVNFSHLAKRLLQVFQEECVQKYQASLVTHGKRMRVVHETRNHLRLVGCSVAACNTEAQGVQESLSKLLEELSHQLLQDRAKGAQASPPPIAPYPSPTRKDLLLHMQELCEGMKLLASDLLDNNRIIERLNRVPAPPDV

[2] = biological target: T2, Serine/threonine-protein kinase Nek1 (Homo sapiens) (UniProt Q96PY6); conditions: at 0.1 µM
T2 sequence (whole entry): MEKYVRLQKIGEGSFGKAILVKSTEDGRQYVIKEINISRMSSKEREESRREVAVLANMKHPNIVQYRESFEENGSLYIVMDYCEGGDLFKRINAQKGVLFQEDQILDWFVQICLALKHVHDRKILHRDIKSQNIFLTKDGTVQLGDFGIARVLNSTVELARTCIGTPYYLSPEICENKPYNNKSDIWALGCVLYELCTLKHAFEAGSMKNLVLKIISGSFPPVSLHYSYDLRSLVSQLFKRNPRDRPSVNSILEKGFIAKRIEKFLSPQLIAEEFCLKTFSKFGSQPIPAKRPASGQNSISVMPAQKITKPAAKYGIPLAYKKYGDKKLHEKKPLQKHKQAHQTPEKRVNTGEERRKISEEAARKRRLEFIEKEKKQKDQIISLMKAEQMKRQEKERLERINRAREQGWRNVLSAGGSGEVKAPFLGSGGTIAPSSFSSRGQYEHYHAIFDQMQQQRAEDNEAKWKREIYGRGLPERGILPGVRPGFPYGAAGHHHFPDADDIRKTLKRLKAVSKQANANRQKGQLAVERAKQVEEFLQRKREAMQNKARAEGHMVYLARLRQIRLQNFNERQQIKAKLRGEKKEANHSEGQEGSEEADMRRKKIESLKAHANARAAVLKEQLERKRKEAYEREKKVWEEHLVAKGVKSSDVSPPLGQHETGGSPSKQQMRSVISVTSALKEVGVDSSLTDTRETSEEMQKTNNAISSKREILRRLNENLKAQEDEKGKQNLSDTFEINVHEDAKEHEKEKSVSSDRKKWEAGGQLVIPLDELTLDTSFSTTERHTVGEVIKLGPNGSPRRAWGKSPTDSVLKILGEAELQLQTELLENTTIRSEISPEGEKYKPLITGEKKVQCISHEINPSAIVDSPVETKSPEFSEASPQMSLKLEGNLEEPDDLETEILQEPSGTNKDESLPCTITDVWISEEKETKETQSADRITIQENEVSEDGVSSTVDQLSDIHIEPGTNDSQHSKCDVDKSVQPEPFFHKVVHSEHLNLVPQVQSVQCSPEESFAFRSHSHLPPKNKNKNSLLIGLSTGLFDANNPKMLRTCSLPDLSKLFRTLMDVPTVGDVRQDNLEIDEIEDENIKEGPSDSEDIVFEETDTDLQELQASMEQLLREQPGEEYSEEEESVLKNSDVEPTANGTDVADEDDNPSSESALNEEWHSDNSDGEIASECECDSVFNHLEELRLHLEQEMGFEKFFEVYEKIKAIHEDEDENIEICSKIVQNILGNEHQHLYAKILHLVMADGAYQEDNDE

[3] = biological target: T2, Serine/threonine-protein kinase Nek1 (Homo sapiens); conditions: at 1 µM
[4] = biological target: T3, Serine/threonine-protein kinase Nek2 (Homo sapiens) (UniProt P51955); conditions: at 0.1 µM
T3 sequence (whole entry): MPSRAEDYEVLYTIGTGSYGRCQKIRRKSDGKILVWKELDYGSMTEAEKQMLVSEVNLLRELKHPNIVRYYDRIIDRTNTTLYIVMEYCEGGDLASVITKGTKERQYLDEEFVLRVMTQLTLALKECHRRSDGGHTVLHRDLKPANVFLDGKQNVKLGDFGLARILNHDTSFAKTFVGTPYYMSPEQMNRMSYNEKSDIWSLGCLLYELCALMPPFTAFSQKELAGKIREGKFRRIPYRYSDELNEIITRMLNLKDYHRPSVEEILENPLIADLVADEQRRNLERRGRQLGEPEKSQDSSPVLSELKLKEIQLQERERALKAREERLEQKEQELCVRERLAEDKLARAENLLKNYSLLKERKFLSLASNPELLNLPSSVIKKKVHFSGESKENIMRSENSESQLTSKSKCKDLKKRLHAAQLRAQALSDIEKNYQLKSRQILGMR

[5] = biological target: T3, Serine/threonine-protein kinase Nek2 (Homo sapiens); conditions: at 1 µM
[6] = biological target: Serine/threonine-protein kinase Nek6 (Homo sapiens) (UniProt Q9HC98); conditions: at 0.1 µM
[7] = biological target: Serine/threonine-protein kinase Nek6 (Homo sapiens) (UniProt Q9HC98); conditions: at 1 µM
[8] = biological target: Serine/threonine-protein kinase Nek7 (Homo sapiens) (UniProt Q8TDX7); conditions: at 0.1 µM
[9] = biological target: Serine/threonine-protein kinase Nek7 (Homo sapiens) (UniProt Q8TDX7); conditions: at 1 µM
[10] = biological target: T4, Serine/threonine-protein kinase Nek9 (Homo sapiens) (UniProt Q8TD19); conditions: at 0.1 µM;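 also: reported value is the mean percent inhibition of NEK9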
T4 sequence (whole entry): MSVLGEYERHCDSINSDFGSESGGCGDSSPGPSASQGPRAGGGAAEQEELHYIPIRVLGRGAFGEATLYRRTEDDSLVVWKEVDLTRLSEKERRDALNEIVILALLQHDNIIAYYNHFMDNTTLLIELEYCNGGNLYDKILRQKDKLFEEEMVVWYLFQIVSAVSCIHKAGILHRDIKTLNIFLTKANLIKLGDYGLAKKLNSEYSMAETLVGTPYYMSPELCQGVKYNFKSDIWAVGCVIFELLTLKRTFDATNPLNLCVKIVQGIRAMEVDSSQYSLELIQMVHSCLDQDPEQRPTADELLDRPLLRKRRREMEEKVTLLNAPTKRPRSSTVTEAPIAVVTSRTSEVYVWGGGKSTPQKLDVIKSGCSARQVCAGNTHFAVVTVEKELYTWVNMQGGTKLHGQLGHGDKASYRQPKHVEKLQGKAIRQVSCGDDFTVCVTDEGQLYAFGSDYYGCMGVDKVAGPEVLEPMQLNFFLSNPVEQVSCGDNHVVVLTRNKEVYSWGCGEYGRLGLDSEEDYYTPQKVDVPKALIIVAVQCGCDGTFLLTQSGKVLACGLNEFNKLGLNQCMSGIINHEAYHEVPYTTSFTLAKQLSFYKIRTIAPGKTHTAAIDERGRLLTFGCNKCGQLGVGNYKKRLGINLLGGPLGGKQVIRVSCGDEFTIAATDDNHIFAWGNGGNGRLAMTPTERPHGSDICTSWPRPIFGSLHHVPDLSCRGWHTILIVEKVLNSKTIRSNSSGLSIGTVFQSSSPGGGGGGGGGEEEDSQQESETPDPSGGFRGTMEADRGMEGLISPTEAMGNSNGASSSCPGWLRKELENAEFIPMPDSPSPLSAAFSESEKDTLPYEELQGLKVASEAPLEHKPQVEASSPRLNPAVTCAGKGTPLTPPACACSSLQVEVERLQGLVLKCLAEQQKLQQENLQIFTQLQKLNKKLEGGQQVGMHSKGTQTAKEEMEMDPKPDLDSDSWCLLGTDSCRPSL

Chain of Serine/threonine-protein kinase Nek6 (Homo sapiens) (Q9HC98 whole entry): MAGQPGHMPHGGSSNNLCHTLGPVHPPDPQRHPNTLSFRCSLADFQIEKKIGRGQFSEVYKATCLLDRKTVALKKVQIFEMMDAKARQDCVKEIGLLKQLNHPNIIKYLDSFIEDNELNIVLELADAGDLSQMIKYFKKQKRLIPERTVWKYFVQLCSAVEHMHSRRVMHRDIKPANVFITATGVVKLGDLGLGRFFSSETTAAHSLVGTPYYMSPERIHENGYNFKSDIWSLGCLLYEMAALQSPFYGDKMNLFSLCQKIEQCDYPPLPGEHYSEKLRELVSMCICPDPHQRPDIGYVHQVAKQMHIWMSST
Chain of Serine/threonine-protein kinase Nek7 (Homo sapiens) (Q8TDX7 whole entry, looked up): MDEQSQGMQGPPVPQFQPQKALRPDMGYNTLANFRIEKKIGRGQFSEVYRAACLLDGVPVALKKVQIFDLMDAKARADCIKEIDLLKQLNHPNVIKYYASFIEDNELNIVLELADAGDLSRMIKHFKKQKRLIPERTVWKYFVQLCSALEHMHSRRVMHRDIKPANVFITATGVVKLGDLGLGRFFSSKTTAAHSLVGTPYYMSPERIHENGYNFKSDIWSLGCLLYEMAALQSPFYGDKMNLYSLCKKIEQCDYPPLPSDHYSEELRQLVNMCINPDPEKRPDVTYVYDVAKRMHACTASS

Compound `CC(C)c1ccc2c(c1)NC(=O)/C2=N/Nc1ccc(S(N)(=O)=O)cc1` has an inhibition [1] of -1.41%, an inhibition [2] of 0.8% and an inhibition [3] of -0.15%. It also gave an inhibition [4] of 1.08%, an inhibition [5] of 0.29% and an inhibition [6] of 1.12%. For the same compound, the inhibition [7] was 2.08%, the inhibition [8] was -0.24% and the inhibition [9] was 1.29%. It also gave an inhibition [10] of 2.87%.
